# In all, about 290,000 compounds went through this assay and about 2,600 (0.9%) were called active. The full list was thinned out, with actives kept by preference. A number with no mark means an inactive call.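 Rule for the calls: active = inhibition above the mean of all tested compounds plus 3 SD, cutoff set per screening run (cut at about 7.5% in these data); inactive = the rest.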
# System: VIM-2 metallo-beta-lactamase (Pseudomonas aeruginosa)
# Experiment: inhibition of VIM-2 nitrocefin hydrolysis – biochemical, epi-absorbance readout, Pseudomonas aeruginosa enzyme, primary screen (AID 1527);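 note: red hydrolysis product quenches plate fluorescence so inhibitors raise well fluorescence; 0% = enzyme with DMSO and 100% = DMSO without enzyme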
# Conditions: purified VIM-2, nitrocefin hydrolysis, epi-absorbance fluorescence; at 5.6 µM; active compounds read high
row,Structure (SMILES),inhibition
1,Fc1ccc(Br)cc1/C=N/n1cnnc1,1.26%
2,CCOC(=O)C1(Cc2ccccc2C)CCCN(C(=O)CCc2c(C)noc2C)C1 (stereo not given),0.38%
3,CC(=O)c1cccc(NC(=O)COc2ccc(S(=O)(=O)N3CCOCC3)cc2)c1,-2.94%
4,CCn1c(=N)c(C(=O)NCCCOC)cc2c(=O)n3cccc(C)c3nc21,10.5% (active)
5,COc1ccc(N2CCN(C(=O)c3ccccc3NC(=O)C3=C(C)OCCS3)CC2)cc1,-0.86%
6,Cc1c(C)c2ccc(OCC(=O)N3CCN(c4cccc(Cl)c4)CC3)cc2oc1=O,-1.38%
7,COc1ccc(NC(=O)C2CCC(CNS(=O)(=O)c3csc(C(N)=O)c3)CC2)cc1OC (stereo not given),1.07%
8,CC1CCCCC1NC(=O)/C(C#N)=C/C=C/c1ccccc1[N+](=O)[O-] (stereo not given),-2.25%
9,Cc1cc(NC(=O)/C=C/C(=O)N(c2ccccc2C)C(C(=O)NC2CCCC2)c2ccc(F)cc2)no1 (stereo not given),1.56%
10,CC(=O)c1ccc(Cc2ncc(C(F)(F)F)cc2Cl)s1,-0.62%
11,Cc1ccccc1N1CCN(CCCN2C(=O)C3CCCCN3C2=O)CC1 (stereo not given),0.15%
12,CN(C)C(=O)c1coc2nc3ccccc3nc12,-2.21%
13,COc1cccc(C(=O)OCc2cc(=O)oc3c(C)c(C)ccc23)c1OC,8.21% (active)
14,CCN(CC)CCCNC(=O)c1cc(-c2cccc(Cl)c2)on1,-2.99%
15,Cc1cc(OCCCN2CCN(Cc3ccccc3)CC2)ccc1[N+](=O)[O-],8.13% (active)
16,Cc1cccc(CS(=O)(=O)c2ncc(Cl)c(C(=O)Nc3ccc(F)cc3)n2)c1,-3.25%
17,O=C(Nc1ccc2c(c1)OCCO2)c1cnccn1,-1.18%
18,Cc1ccc(S(=O)(=O)N(CC(=O)NCCSC2CCCCC2)c2ccccc2F)cc1,-2.1%
19,Cc1cccc(OCC(=O)NCCCNC(=O)c2ccccn2)c1,-2.83%
20,Cc1cc(OCC(=O)NC2CCN(C)CC2)ccc1[N+](=O)[O-],9.4% (active)

row,Structure (SMILES),inhibition
1,O=c1oc2ccccc2c(NC2CCCCC2)c1NS(=O)(=O)c1ccc(Cl)cc1,-2.68%
2,Cc1cc(=O)oc2cc(OCCC[n+]3ccccc3)ccc12,8.33% (active)
3,Cc1cc(N/N=C\c2ccc(Br)cc2)nc(-n2nc(C)cc2C)n1,-1.15%
4,O=S(=O)(NC1CCCCC1N1CCCCC1)c1ccc(Cl)cc1 (stereo not given),-1.53%
5,O=C(CCCN1C(=O)c2cccc3cccc(c23)C1=O)N1CCN(Cc2ccc3c(c2)OCO3)CC1,4.6%
6,Clc1ccc(CN2CCCCCC2)cc1Cl,-2.14%
7,Cc1cc(C)c2nc(-c3ccco3)cc(C(=O)O)c2c1,-2.98%
8,CCN1CCN(c2ccc(NC(=O)c3cnccn3)cc2)CC1,11.1% (active)
9,CCN(CC)CCCNC(=O)c1c(O)c2cc(F)cc3c2n(c1=O)C(C)CC3 (stereo not given),8.41% (active)
10,COc1ccc(OC)c(-n2c(-c3ccn[nH]3)n[nH]c2=S)c1,-0.56%
11,CC(=O)c1ccc2c(ccc3ccccc32)c1,-0.35%
12,CCOC(=O)C1CCN(c2ncnc3c2oc2ccc(Br)cc23)CC1,-2.16%
13,O=C(NNS(=O)(=O)c1ccccc1)c1cnn(-c2ccc(Cl)cc2)c1C(F)(F)F,-0.91%
14,N#Cc1ccc(S(=O)(=O)NCC(=O)OCC(=O)NCCc2ccccc2)cc1,-2%
15,Cc1cc(OCCCCOc2ccc(C#N)cc2)ccc1[N+](=O)[O-],-2.44%
16,NC(N)=Nc1nc(-c2ccccc2)c2cc(Cl)ccc2n1,9.54% (active)
17,O=C(Nc1nnc(C2CC2)s1)c1cc(Cl)sc1Cl,-3.26%
18,C=CCOc1cccc(C2C(C(=O)c3ccc(C)o3)=C(O)C(=O)N2CCCn2ccnc2)c1 (stereo not given),-2.31%
19,CN1CCN(CCCNC(=O)c2cc3c(=O)oc4ccccc4c3s2)CC1,7.83% (active)
20,CCN1CCN(CCNC(=O)c2ccc(/C=C3/Sc4ccccc4N(Cc4cccc(C)c4)C3=O)cc2)CC1,-2.77%

row,Structure (SMILES),inhibition
1,CCC(c1nnnn1C(C)(C)C)N(Cc1cc2cccc(C)c2n2nnnc12)C1CCCC1 (stereo not given),-3.3%
2,CCc1nn(CC(=O)N2CCN(CC)CC2)c(=O)c2cccn12,-0.45%
3,CCCc1ccc(OCCNC(=O)c2ccccc2Br)cc1,-1.47%
4,Nc1c(C(=O)c2cccs2)sc2nsc(SCCN3CCCCC3)c12,13.6% (active)
5,COc1ccccc1OCCCC(=O)Nc1ccc2c(c1)OCCO2,-2.36%
6,COCCCNC(NC(=O)c1ccc(C)cc1)C(Cl)(Cl)Cl (stereo not given),-1.71%
7,O=C(NCCOc1ccccc1F)Nc1ccc(Br)cc1,-1.38%
8,CCn1c(C(O)c2cc(OC)ccc2OC)nc2ccccc21 (stereo not given),-0.51%
9,Cc1ccc(NS(=O)(=O)c2cn(C)c(=O)n(C)c2=O)c(C)c1,-0.4%
10,Cc1cccc(C)c1NC(=O)CS(=O)CC(=O)N1CCN(c2ccccc2)CC1 (stereo not given),-3.23%
11,Cc1cc(=O)oc2c3c(cc(OCC(=O)N[C@H](C(=O)O)c4ccccc4)c12)OC(C)(C)CC3,1.96%
12,COC(=O)c1ccc(NC(=O)CSc2nnc(C3CC3)n2C)cc1,-2.19%
13,O=c1c2ccccc2oc2nc(C3CCCCC3)n(Cc3ccco3)c(=O)c12,-2.32%
14,Cc1nnc(SCC(=O)Nc2cccc(N)c2)n1-c1ccccc1,-2.64%
15,COC(=O)Cc1cc(=O)oc2c(C)c(O)ccc12,-5.11%
16,O=C(N/N=C/c1cccnc1)c1ccc(NC(=O)c2ccc(F)cc2)cc1,-0.77%
17,CC(=O)Nc1ccc(Nc2c3ccccc3nc3ccccc23)cc1,9.49% (active)
18,COc1ccc(Cc2nnc(NC(=O)Cc3cccs3)s2)cc1,-3.71%
19,CCCCC(CC(C)O)c1n[nH]c(=S)n1-c1ccccc1 (stereo not given),-4.22%
20,COc1ccc(COC(=O)c2ccc(Cl)c(S(=O)(=O)N3CCOCC3)c2)cc1F,-3.64%
